Source: PubChem (National Center for Advancing Translational Sciences (NCATS))
Rab9 prom act = activators of Rab9 promoter. 2.8% of 320,000 active. Huh7 Rab9 promoter-luciferase reporter, luminescence, 24 h. Potency, µM (highest dose often 9.22 µM), hits mostly activators; also: nearly all actives have a fitted effect of over 60% in size
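Cells were plated at 1500 per well in reduced-serum medium with 10% FBS and left 2 h. Compound in DMSO was then added for 24 h at 37 °C. Reporter signal was read by luminescence after 10 min with luciferase detection reagent.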
Luc counter = counter-screen: inhibitors of Kinase-Glo firefly luciferase; 0.28% of 200,000 active; Potency, µM (doses to about 38.3 µM), most hits filed as inhibitors; Kinase-Glo luciferase, ATP luminescence, 8 min; Q27757; also: nearly all actives have a fitted effect of over 60% in size
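Luminescence was the read-out, taken after 8-minute incubation at ambient temperature. Luciferase turned over luciferin with 10 uM ATP in imidazole pH 7.2 buffer containing KCl, MgCl2, Tween 20 and BSA.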
FLuc modulator = firefly luciferase modulation, counter-screen for miR-21 project; 6.9% of 360,000 active; P08659; Potency, µM (titrated, usually from 57.5 µM), hits mostly inhibitors; AID 588342; purified FLuc, Km substrates, luminescence inhibition; also: nearly all actives have a fitted effect of over 55% in size
Target sequence (P08659 whole entry, looked up): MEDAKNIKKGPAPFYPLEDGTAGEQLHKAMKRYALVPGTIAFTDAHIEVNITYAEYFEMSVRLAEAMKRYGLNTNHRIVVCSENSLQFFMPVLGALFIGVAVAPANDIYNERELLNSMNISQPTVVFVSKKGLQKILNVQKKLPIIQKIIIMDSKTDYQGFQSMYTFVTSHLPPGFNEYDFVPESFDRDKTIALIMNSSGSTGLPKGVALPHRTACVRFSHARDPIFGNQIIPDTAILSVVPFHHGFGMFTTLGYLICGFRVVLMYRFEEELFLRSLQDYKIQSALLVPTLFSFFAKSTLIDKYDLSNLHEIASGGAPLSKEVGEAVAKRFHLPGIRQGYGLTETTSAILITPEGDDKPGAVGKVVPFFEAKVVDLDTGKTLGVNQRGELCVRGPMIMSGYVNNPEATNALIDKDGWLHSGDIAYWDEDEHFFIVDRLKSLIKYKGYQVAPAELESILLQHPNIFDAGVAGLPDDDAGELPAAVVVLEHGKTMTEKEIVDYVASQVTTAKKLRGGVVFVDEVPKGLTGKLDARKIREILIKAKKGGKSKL
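Purified P. pyralis luciferase, 10 nM final, with Km-level 10 uM D-luciferin and 10 uM ATP in 50 mM Tris acetate pH 7.5, 10 mM Mg acetate, 0.01% Tween-20, 0.05% BSA; 6-point qHTS titration about 60 µM downward; luminescence read.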
ELG1 genotoxic = induces genotoxicity in HEK293T cells with luciferase-tagged ELG1. Potency, µM (highest dose often 46 µM), usual class: activators. HEK293T ELG1-luciferase reporter, luminescence, 16 h. 1.3% of 330,000 active. AID 504466; also: nearly all actives have a fitted effect of over 60% in size
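Quantitative HTS format in 1536-well plates. HEK293T ELG1-luciferase reporter cells receive test compound and are incubated 16 hr at 37 °C, 5% CO2; ONE-Glo added, 30 min room temperature, then luminescence read.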
NPC1 prom act = NPC1 promoter activation; Huh7 NPC1 promoter luciferase reporter, 24 h; Potency, µM (top dose mostly 9.22 µM), most hits filed as activators; 2.4% of 320,000 active; AID 485313; also: nearly all actives have a fitted effect of over 60% in size
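NPC1 promoter–luciferase Huh7 cells; 24 h compound; luminescence.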
SMN2 splice enh = SMN2 splice variant enhancement; HEK293 SMN2-luciferase splicing reporter, luminescence, 30-36 h; Potency, µM (doses to about 46.1 µM), most hits filed as activators; 2.8% of 210,000 active; AID 1458; also: nearly all actives have a fitted effect of over 55% in size
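HEK293 cells carry an SMN2 […]–luciferase reporter in which exon 7 inclusion puts luciferase in frame. Cells were plated 10-12 h before compound addition, then incubated 30-36 h at 37C. ONE-Glo luminescence was read; sodium butyrate at 4.5 mM final served as control.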
Large screens that a line does not name were inactive. Compounds with a hit are over-represented: about 7.5% of the library has one in this group of screens. Calls follow the shape of the dose curve; as a rule, active = well fitted curve in the direction sought with a large enough effect; inconclusive = small, poorly fitted or top-dose-only effect, or another doubt; inactive = no such curve, though single readings can be large; an effect the other way counts as inactive or inconclusive.

COc1ccc(/C(=N\Nc2ccccc2C(=O)O)c2ccccc2)cc1	FLuc modulator 9.5µM
COc1ccc(-c2nc(C)c(CCNC(=O)c3ccc(F)c(F)c3)s2)cc1	FLuc modulator 21.3µM (no result: Rab9 prom act, Luc counter, ELG1 genotoxic, NPC1 prom act, SMN2 splice enh)
CCOC(=O)c1cnc2c(cnn2C)c1NCCCn1ccnc1	none
Nc1cc(C(=O)N/N=C/c2cccc([N+](=O)[O-])c2)n[nH]c1=O	none (no result: Luc counter, SMN2 splice enh)
CN=c1scc(C)n1/N=C/c1cc(Br)c(O)c(Br)c1	FLuc modulator 11µM
CC1(C)CN=C(N(C(=O)Nc2ccccc2)c2ccccc2F)S1	none (no result: Luc counter, SMN2 splice enh)
Cc1ccc(O)c(N=Nc2ccccc2)n1	Rab9 prom act 20.6µM, Luc counter 2.82µM, NPC1 prom act 18.4µM, SMN2 splice enh inconclusive (no result: FLuc modulator, ELG1 genotoxic)
COc1ccc2nc(-c3ccc(Cl)cc3)cc(C(=O)O)c2c1	FLuc modulator 8.5µM (no result: Luc counter, SMN2 splice enh)
O=C(NC(=O)c1ccc(Cl)cc1)OC1CCCCC1	FLuc modulator inconclusive
COc1cc(C)ccc1OCCOc1ccccc1Cl	Rab9 prom act inconclusive, FLuc modulator 19µM, ELG1 genotoxic inconclusive, NPC1 prom act inconclusive
CCCS(=O)(=O)O	none (no result: Rab9 prom act, FLuc modulator, ELG1 genotoxic, NPC1 prom act)
Cc1ccc2c(c1)C(=O)C(=O)N2CCOc1ccccc1	FLuc modulator 13µM, ELG1 genotoxic inconclusive
NS(=O)(=O)c1ccc(CCNC(=O)CCNS(=O)(=O)c2ccccc2C(F)(F)F)cc1	none (no result: Luc counter, FLuc modulator, SMN2 splice enh)
COC(=O)CCC[C@H]1CC2(C[C@H](CCCO[Si](C)(C)C(C)(C)C)N1C(=O)OC(C)(C)C)OCCO2	none (no result: Luc counter, SMN2 splice enh)
CC(C)[C@H](NC(=O)c1ccccc1)C(=O)NC1=NCCS1	none (no result: Rab9 prom act, Luc counter, FLuc modulator, NPC1 prom act, SMN2 splice enh)
O=[N+]([O-])c1ccc(N/N=C/c2c[nH]c3ccccc23)cc1	FLuc modulator inconclusive
O=C(c1cc(-c2ccc3c(c2)OCO3)on1)N1CCCCC1	Rab9 prom act 0.501µM, FLuc modulator 0.849µM, ELG1 genotoxic 0.116µM, NPC1 prom act 0.316µM (no result: Luc counter, SMN2 splice enh)
CCOc1ccc(C(=O)NC(=S)Nc2cccnc2)cc1	Rab9 prom act 2.8µM, FLuc modulator inconclusive, NPC1 prom act inconclusive, SMN2 splice enh inconclusive
c1ccc(-c2nc(-c3ccc(-c4ccon4)s3)no2)cc1	Rab9 prom act 1.4µM, FLuc modulator 1.2µM, ELG1 genotoxic inconclusive, NPC1 prom act 1.1µM (no result: Luc counter, SMN2 splice enh)
CCCCCCc1ccc(-c2ncc(N)cn2)cc1	Rab9 prom act inconclusive, FLuc modulator 12µM, ELG1 genotoxic inconclusive, SMN2 splice enh 11µM
O=C(CSc1ccc(Cl)cc1)Nc1ccc(-c2nc3ccccc3[nH]2)cc1	Rab9 prom act inconclusive, SMN2 splice enh 7.9µM
CCN(CC)CC[n+]1ccc2c(C)c3[nH]c4ccccc4c3c(C)c2c1	none (no result: Rab9 prom act, FLuc modulator, ELG1 genotoxic, NPC1 prom act)
O=C(N/N=C/c1ccccc1O)c1cccc(C(F)(F)F)c1	FLuc modulator inconclusive, ELG1 genotoxic inconclusive
CC(=O)c1ccc(N/C=C\C(=O)c2ccc(C)cc2)cc1	Rab9 prom act 4µM, FLuc modulator 1.9µM, ELG1 genotoxic 8.2µM, NPC1 prom act 2.5µM, SMN2 splice enh 16µM
CN1[C@@H]2CC[C@H]1CC(OC(c1ccccc1)c1ccccc1)C2 (stereo partly drawn)	none (no result: Rab9 prom act, FLuc modulator, ELG1 genotoxic, NPC1 prom act)
CN(C)c1ccc(CNc2ncc(Br)cc2Br)cc1	FLuc modulator 19µM
COc1cccc(OC)c1C(=O)Nc1nc(COc2ccccc2)cs1	FLuc modulator inconclusive
O=C(Nc1ccc2[nH]ncc2c1)c1ccccc1Br	Rab9 prom act inconclusive, FLuc modulator 17µM, NPC1 prom act 3.2µM (no result: Luc counter, SMN2 splice enh)
CNc1cnn(-c2ccc(C)cc2)c(=O)c1Sc1ccc(C)cc1	none
O=C(Nc1ccc(C(=O)N2CCOCC2)cc1)Nc1cccc(Cl)c1	FLuc modulator 15µM, NPC1 prom act inconclusive, SMN2 splice enh inconclusive
O=C(C1CCCN(S(=O)(=O)c2ccccc2)C1)N1CCCCC1 (stereo not drawn)	none (no result: Luc counter, SMN2 splice enh)
COCCCNC(=O)COC(=O)c1ccc(-c2nc3ccccc3s2)s1	Rab9 prom act inconclusive, FLuc modulator 5.4µM, SMN2 splice enh 13µM
CC(C)CCN1C(=O)c2ccc(C(=O)Nc3ccc(O)cc3C(=O)O)cc2C1=O	FLuc modulator 19µM (no result: Luc counter, SMN2 splice enh)
Cc1ccc(C(=O)CSc2nccn2-c2ccccc2)cc1	FLuc modulator inconclusive
CCn1cc(C(=O)NC2CCCc3c2cnn3-c2cccc(C)c2C)cn1 (stereo not drawn)	none (no result: Luc counter, SMN2 splice enh)
COC(=O)CCCC(=O)O	none (no result: Rab9 prom act, FLuc modulator, ELG1 genotoxic, NPC1 prom act)
Cc1cc(N2CCN(C)CC2)nc2ccc(NC(=O)c3ccc(Br)o3)cc12	FLuc modulator 15.1µM, NPC1 prom act inconclusive
O=C(NCc1ccco1)c1cc2ccc(O)cc2oc1=O	Rab9 prom act inconclusive, Luc counter 5µM, FLuc modulator 11µM, ELG1 genotoxic inconclusive, NPC1 prom act inconclusive
CCOc1ccc(NC(=O)Nc2ccc3c(c2)nc(C)n3C)cc1	FLuc modulator inconclusive (no result: Luc counter, SMN2 splice enh)
